This is one part of the list. A number with no mark means an inactive call. Active and inactive are the calls of the source. Rule as the data show it: active = IC50 below about 80 µM; inactive = the rest.

A short description of this assay: isolated mitochondria fluorescence counter-assay – biochemical, uHTS hits, counter-screen for MPTP inhibitor project, dose response (AID 651564). The following applies: isolated mitochondria counterscreen, fluorescence read-out.

Regarding `O=Cc1cn(Cc2ccc(F)cc2Cl)c2ccccc12`, the IC50 (usually the midpoint of a concentration-inhibition curve) is 22.6 µM (active).

As for `COc1ccc(C2NCc3ccc4c(c3-n3cccc32)OCO4)cc1OC` (stereo not drawn), the IC50 is above 80 µM.

`CC(Cc1ccccc1)NCCC(c1ccccc1)c1ccccc1` (stereo not drawn): the IC50 was 18.7 µM (active).

For the origin of these results see PubChem BioAssay AID651564 (Sanford-Burnham Center for Chemical Genomics, 2012).
